Bioassay records: PubChem BioAssay, The Scripps Research Institute Molecular Screening Center
HTR2A ag = mouse Htr2a agonists via beta-arrestin recruitment, primary screen, cell-based, luminescence. actives 0.66% (n = 360,000). CHO-K1 mHTR2A beta-arrestin complementation; percent of 30 µM serotonin response. activation, % at 7.6 µM. AID 624169, 2012;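 active = activation above a run cutoff, the mean activation of all tested compounds plus 3 SD, cut at about 14% in these data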
OPRM1-OPRD1 ag = agonists of OPRM1-OPRD1 heterodimerization, primary screen, cell-based, luminescence; Mu-type opioid receptor (Homo sapiens) + Delta-type opioid receptor (Homo sapiens), …; cells; activation, % at 9.3 µM; actives 0.3% (n = 340,000); AID 504326, 2011; in the data active = activation above about 18%
Target sequence (P35372 whole entry, looked up): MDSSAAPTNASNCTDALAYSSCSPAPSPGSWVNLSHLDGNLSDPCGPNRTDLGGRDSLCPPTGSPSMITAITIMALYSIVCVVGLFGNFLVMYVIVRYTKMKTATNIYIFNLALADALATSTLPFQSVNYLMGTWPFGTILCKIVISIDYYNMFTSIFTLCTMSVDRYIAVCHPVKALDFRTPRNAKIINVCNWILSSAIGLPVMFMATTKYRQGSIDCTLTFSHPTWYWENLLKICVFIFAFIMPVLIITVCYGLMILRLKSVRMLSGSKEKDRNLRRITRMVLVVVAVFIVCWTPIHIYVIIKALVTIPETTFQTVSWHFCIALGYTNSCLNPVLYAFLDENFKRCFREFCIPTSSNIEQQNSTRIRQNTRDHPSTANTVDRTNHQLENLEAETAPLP
Target sequence (P41143 whole entry, looked up): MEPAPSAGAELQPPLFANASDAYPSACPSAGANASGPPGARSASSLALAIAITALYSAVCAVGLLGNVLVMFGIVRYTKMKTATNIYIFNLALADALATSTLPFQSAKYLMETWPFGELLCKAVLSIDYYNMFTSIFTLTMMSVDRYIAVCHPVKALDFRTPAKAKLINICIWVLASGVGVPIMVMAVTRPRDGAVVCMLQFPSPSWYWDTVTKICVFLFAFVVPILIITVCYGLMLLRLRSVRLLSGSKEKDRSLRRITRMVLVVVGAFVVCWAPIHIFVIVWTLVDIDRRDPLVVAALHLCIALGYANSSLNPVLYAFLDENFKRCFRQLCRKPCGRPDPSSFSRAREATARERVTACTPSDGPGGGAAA
HTR5A ag = HTR5A agonists in luminescence cell assay, primary screen, counter-screen for OPRM1-OPRD1 heterodimer agonist project, full-deck HTS. 5-hydroxytryptamine receptor 5A (Homo sapiens), P47898. activation, % at 9.3 µM. actives 0.61% (n = 340,000). cell-based; in the data active = activation mostly above about 9.5%, no sharp cut-off; inactive = mostly below about 7.6%
OPRM1-OPRD1 inv = inverse agonists of MOR-DOR heterodimerization, primary screen, cell-based, luminescence; actives 0.21% (n = 340,000); AID 504357, 2011; cell-based MOR-DOR heterodimer luminescence, inverse agonism; inhibition, % at 9.3 µM; in the data active = inhibition above about 22%, passing the limit was not always enough
sPLA2-III inh = human group III sPLA2 inhibitors, primary screen, biochemical, QFRET, BODIPY PC-A2 liposome substrate; QFRET BODIPY PC-A2 liposome hydrolysis, fluorescence; inhibition, % at 12.2 µM; actives 0.56% (n = 370,000); AID 743126, 2013;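 active = inhibition above mean plus 3 SD of compounds lying within the high and low control bounds, cut at about 19% in these data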
HTR5A inv ag = HTR5A inverse agonists in luminescence cell assay, primary screen, counter-screen for OPRM1-OPRD1 heterodimer inverse agonist project, full-deck HTS | 5-hydroxytryptamine receptor 5A (Homo sapiens), P47898 | HTR5A cell line, inverse agonism | inhibition, % at 9.3 µM | actives 0.083% (n = 340,000); in the data active = inhibition mostly above about 23%, no sharp cut-off; inactive = mostly below about 18%
OPRM1 ag = OPRM1 agonists via beta-arrestin recruitment, confirmation, counter-screen for mouse HTR2A agonist project, cell-based, luminescence, single concentration; shares compounds with HTR2A ag; activation, % at 9.3 µM; actives 5.3% (n = 2,300); U2OS OPRM1 beta-arrestin PathHunter; DMSO 0%, DAMGO 9.3 µM 100%;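 active = mean activation above the mean of DMSO-only wells plus 3 SD, cut at about 0.5% in these data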
HTR2A ag conf = mouse HTR2A agonists, beta-arrestin recruitment, confirmation, cell-based, luminescence, CHO-K1 PathHunter, triplicate; shares compounds with HTR2A ag; DMSO 0%, 30 µM serotonin 100%; activation, % at 7.6 µM; actives 19% (n = 2,300); AID 624381, 2012;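 active = mean activation across triplicates above the hit threshold derived in the original primary screen, cut at about 15% in these data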
Each line names hits and unclear results; the compound was inactive in the other large screens (follow-up assays come after a bar, where shown). An excerpt weighted towards active compounds, which were near 2.2% of everything screened.

COc1cc2c(cc1NC(=O)CSc1nnc(-c3ccccc3F)n1-c1ccc(C)cc1)oc1ccccc12	none (no result: HTR2A ag, OPRM1-OPRD1 ag, HTR5A ag, OPRM1-OPRD1 inv, HTR5A inv ag)
Clc1ccc(CN2CCN(c3ncccn3)CC2)c(Cl)c1	HTR2A ag 16 | OPRM1 ag inactive | HTR2A ag conf 103
COc1ccc(C(C)=NNC(=O)c2cccc(S(=O)(=O)N3CCCC3)c2)cc1	none
O=C(COC(=O)CNC(=O)c1cccc([N+](=O)[O-])c1)NCc1ccco1	none
Cc1nn2c(c1-c1ccccc1)NC1=C(C(=O)CCC1)C2c1ccccc1 (stereo not given)	HTR2A ag 16 | OPRM1 ag inactive | HTR2A ag conf inactive
OC(Cn1cnnc1)c1ccccc1 (stereo not given)	HTR2A ag 17 | OPRM1 ag inactive | HTR2A ag conf inactive
O=C(CNC(=O)c1ccccc1F)OCCCOC(=O)CNC(=O)c1ccccc1F	HTR2A ag 15 | OPRM1 ag inactive | HTR2A ag conf inactive
CC(=O)c1cc(-c2ccccc2)n(CC(=O)NCc2ccc(F)cc2)c1C	none (no result: HTR2A ag, OPRM1-OPRD1 ag, HTR5A ag, OPRM1-OPRD1 inv, HTR5A inv ag)
CC(C)(C)OC(=O)N1CCC(NC(=O)c2nc[nH]c2C(=O)NCC(=O)OCc2ccccc2)CC1	HTR2A ag 21 | OPRM1 ag inactive | HTR2A ag conf inactive
COC(=O)c1cc2c(c3c4cc(F)ccc4n(S(=O)(=O)c4cccc(C)c4)c13)C(=O)N(Cc1ccc(C(F)(F)F)cc1)C2	none (no result: HTR2A ag, OPRM1-OPRD1 ag, HTR5A ag, OPRM1-OPRD1 inv, HTR5A inv ag)
C[C@H](CO)N1C[C@H](C)[C@@H](CN(C)Cc2cccc3c2OCCCO3)OCc2cnnn2CCCC1=O	HTR2A ag 19 (no result: OPRM1-OPRD1 ag, HTR5A ag, OPRM1-OPRD1 inv, HTR5A inv ag) | OPRM1 ag inactive | HTR2A ag conf inactive
S=c1[nH]nc2ccccn12	HTR2A ag 21 | OPRM1 ag inactive | HTR2A ag conf inactive
O=C(NCCc1c[nH]c2ccccc12)OCc1cn(-c2ccc(Cl)cc2)nn1	none (no result: HTR2A ag, OPRM1-OPRD1 ag, HTR5A ag, OPRM1-OPRD1 inv, HTR5A inv ag)
COc1cc(NC(=O)c2ccc3c(SCC(=O)O)c4c(nc3c2)CCCC4)cc(OC)c1OC	HTR2A ag 15 | OPRM1 ag inactive | HTR2A ag conf inactive
CCOC(=O)Cn1cc(CN2C(C(=O)OC)CN(C3CCCC3)CCS2(=O)=O)nn1 (stereo not given)	none (no result: HTR2A ag, OPRM1-OPRD1 ag, HTR5A ag, OPRM1-OPRD1 inv, HTR5A inv ag)
O=C(CSc1n[nH]c(=O)n1C1CC1)NCc1ccccc1	HTR2A ag 15 | OPRM1 ag inactive | HTR2A ag conf inactive
CCOC(=O)N1CCC(N2CCCC(C(=O)c3ccccc3OC)C2)CC1 (stereo not given)	HTR2A ag 27 | OPRM1 ag inactive | HTR2A ag conf 54
O=C(N[C@@H]1CC[C@H]2SC[C@H](C(=O)O)N2C1=O)OCC1c2ccccc2-c2ccccc21	none (no result: HTR2A ag, OPRM1-OPRD1 ag, HTR5A ag, OPRM1-OPRD1 inv, HTR5A inv ag)
CCOC(=O)CC[C@H]1CC[C@]2(CCCN(C(=O)c3ccco3)C2)O1	none (no result: HTR2A ag, OPRM1-OPRD1 ag, HTR5A ag, OPRM1-OPRD1 inv, HTR5A inv ag)
CC(C)(C)c1ccc(O)c(N=Cc2cc(Br)ccc2O)c1	HTR2A ag 49 | OPRM1 ag inactive | HTR2A ag conf inactive
N/C(=N\OC(=O)/C=C/c1ccccc1Cl)c1ccccn1	none
CC(/C=N/n1c(-c2ccccc2)n[nH]c1=S)=C\c1ccco1	HTR2A ag 22 | OPRM1 ag inactive | HTR2A ag conf inactive
CCCCN(CCCC)S(=O)(=O)c1c(C)[nH]c(=O)[nH]c1=O	none
CCN(CC)S(=O)(=O)c1cccc(NC(=O)CN2C(=O)c3ccc([N+](=O)[O-])cc3C2=O)c1	HTR2A ag 18 | OPRM1 ag inactive | HTR2A ag conf inactive
CCCCOc1ccc(C(=O)NCC(=O)NC2CCC(C)CC2)cc1 (stereo not given)	HTR2A ag 18 | OPRM1 ag inactive | HTR2A ag conf inactive
COc1ccc(CCC(=O)NNC(=O)Cn2nc(C)cc2C)cc1	HTR2A ag 17 | OPRM1 ag inactive | HTR2A ag conf inactive
C[C@H](O)[C@@H]1CN2CCc3c([nH]c4ccccc34)[C@@H]2C[C@@H]1N(C)C(=O)Nc1ccc(Br)cc1	HTR2A ag 16 (no result: OPRM1-OPRD1 ag, HTR5A ag, OPRM1-OPRD1 inv, HTR5A inv ag) | HTR2A ag conf 27
CCC(C)(C)n1nnnc1C(c1ccc(O)c(OC)c1)N1CCN(c2nc3ccccc3s2)CC1 (stereo not given)	HTR2A ag 24 | OPRM1 ag inactive | HTR2A ag conf inactive
Clc1cccc(CN2CCN(c3ncccn3)CC2)c1Cl	none
N#CCCCc1cn(-c2cccc(-c3noc4c3C(=O)N(CC(=O)N3CCOCC3)CC4)c2)nn1	none (no result: HTR2A ag, OPRM1-OPRD1 ag, HTR5A ag, OPRM1-OPRD1 inv, HTR5A inv ag)
CCCCNC(=O)C[C@H]1C[C@@]2(C(=O)OC)C(=C[C@H](COCc3ccccc3)O[C@@H]2C)N(Cc2ccccc2)C1=O	none (no result: HTR2A ag, OPRM1-OPRD1 ag, HTR5A ag, OPRM1-OPRD1 inv, HTR5A inv ag)
COC(=O)C1CCN(CCCOc2ccc(CN3CCN(c4ccc([N+](=O)[O-])cc4)CC3)cc2)CC1	HTR2A ag 25 | OPRM1 ag inactive | HTR2A ag conf 75
Cc1nc2sc(C(c3ccco3)N3CC(C)OC(C)C3)c(O)n2n1 (stereo not given)	HTR2A ag 23 | OPRM1 ag inactive | HTR2A ag conf inactive
COc1ccc(C2Nc3ccccc3NC3=C2C(=O)CC(C)(C)C3)cc1O (stereo not given)	none
Cc1ccccc1-n1ncc(C(C)NS(=O)(=O)c2sccc2C)c1C (stereo not given)	HTR2A ag 15 | OPRM1 ag inactive | HTR2A ag conf inactive
CC(C)CCNC(=O)CCn1c(=S)oc2ccccc21	HTR2A ag 19 | OPRM1 ag inactive | HTR2A ag conf inactive
CCCCn1c(N)c(N(CCOC)C(=O)c2ccc(-c3ccc(C(C)=O)cc3)o2)c(=O)[nH]c1=O	HTR2A ag 15 | OPRM1 ag inactive | HTR2A ag conf inactive
Cc1ccc(C(=O)Nc2cc(=O)n(C)c(=O)n2C)cc1C	HTR2A ag 16 | OPRM1 ag inactive | HTR2A ag conf inactive
COCCNC(=O)C[C@H]1CC[C@H]2[C@@H](COc3ccc(NC(=O)Nc4cccc(F)c4)cc3C(=O)N2C)O1	none (no result: HTR2A ag, OPRM1-OPRD1 ag, HTR5A ag, OPRM1-OPRD1 inv, HTR5A inv ag)
Cc1cccc(OCCC(=O)NNC(=O)Cn2nc(C)cc2C)c1	none
Cc1ccn2cc(CCNS(=O)(=O)c3ccc4c(c3)CCCC4)nc2c1	HTR2A ag 25 | OPRM1 ag inactive | HTR2A ag conf inactive
CCc1ccc(NC(=O)Cn2nnc(C(=O)NCCc3ccc(OC)c(OC)c3)c2N)cc1	HTR2A ag 17 | OPRM1 ag inactive | HTR2A ag conf inactive
